Experimental data published in PubChem BioAssay.

Experiment: Her2 expression decrease, cell viability multiplex – SKBR3 breast tumor cells, AlphaScreen, ATP viability, primary screen (AID 461);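 also: percent of carrier control wells set as 100% viability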
Details: SKBR3 Her2 protein level, 18-24 h, measured here: SKBR3 viability, ATP luminescence, at 10 µM

Row | Structure (SMILES) | viability
1 | Cc1ccc2cc(CCNC(=O)C(C)C)c(=O)[nH]c2c1C | 87.5%
2 | CCOC(=O)c1c(C)n(C)c2c(C)cc(O)c(OC(C)=O)c12 | 93%
3 | CC(C)(O)C#Cc1ccc(C(=O)N2CCN(C(=O)c3ccco3)CC2)cc1 | 102%
4 | COc1ccc(-n2ncc3c(N4CCC(C)CC4)ncnc32)cc1 | 100%
5 | CCc1nc2sc(C)c(C)c2c(=O)n1CCO | 106%
6 | COc1cc2c(cc1OC)CN(C(=O)CSc1nc3[nH]ncc3c(=O)n1-c1ccccc1)CC2 | 105%
7 | Cc1ccccc1-n1c(Cn2c(=O)sc3ccccc32)nnc1SCC(N)=O | 96.5%
8 | Cc1nc2sc(C(c3cccs3)N3CCOCC3)c(O)n2n1 (stereo unspecified) | 90%
9 | Cc1nc2ccccc2c2oc(C(=O)N3CCN(C(=O)c4ccco4)CC3)cc12 | 79%
10 | CCC(C)NC(=O)c1cn(CC)c2ccc(S(=O)(=O)N(C)C)cc2c1=O (stereo unspecified) | 87%
11 | O=C(OCN1C(=O)c2ccccc2C1=O)C1CCCCC1 | 82%
12 | O=C(Nc1nc(-c2ccccn2)cs1)C1CC1 | 93.5%
13 | COCCOC(=O)C1=C(C)N=c2s/c(=C\c3cccs3)c(=O)n2C1c1cccs1 (stereo unspecified) | 91.5%
14 | CCOC(=O)c1sc2nc(NC(=O)C(C)(C)C)sc2c1C | 104%
15 | Cn1c(Cc2ccccc2)nnc1SCC(=O)NC1CCCCC1 | 107%
16 | CCCNC(=O)C1CC(=O)N(c2ccc(OCC(=O)Nc3cc(C)cc(C)c3)cc2)C1 (stereo unspecified) | 112%
17 | O=P(O)(CN1CCCCCC1)CN1CCCCCC1 | 93%
18 | O=c1oc2c3c4c(cc2cc1-c1nc2ccccc2[nH]1)CCCN4CCC3 | 79.5%
19 | CCOC(=O)c1[nH]c(C)c(C(=O)NC)c1C | 92%
20 | CCCOc1ccc(C2C(C(=O)OC)=CN(CCOC)C=C2C(=O)OC)cc1 | 89%
21 | CCCCN(CC)CCCNC(=O)c1cc2c(=O)n(C)c3ccccc3c2n1C | 76%
